This is one part of a sample in which hits are shown more often than they occur.
HIV RNase H inh-1 = HIV-1 RT RNase H inhibitors, primary screen, biochemical, fluorescence. actives 1.9% (n = 65,000). RT-RNase H RNA/DNA duplex cleavage. AID 565, 2006. Gag-Pol polyprotein (Human immunodeficiency virus type 1 group M subtype B (isolate …. inhibition, % at 10 µM; in the data active = inhibition above about 50%
HIV RNase H inh-2 = HIV-1 RT RNase H inhibitors, retest, confirmation, biochemical | shares compounds with HIV RNase H inh-1 | Recombinant RT RNase H, fluorescent RNA/DNA duplex cleavage | inhibition, % at 10 µM | actives 39% (n = 1,000) | AID 651, 2007; in the data active = inhibition above about 48%; inconclusive = no clear call, values can overlap the other calls
A number is an active result; - = inactive; ? = inconclusive.

SMILES | HIV RNase H inh-1 | others
CCOC(=O)c1c(C)n(C)c2ccc(OC(=O)c3ccoc3)cc12 | -
COc1cccc(-c2nnc(NC(=O)c3ccccc3Br)o2)c1 | -
Cc1ccc(-c2nc3ncccc3o2)cc1NC(=O)Cc1ccc(Cl)cc1 | -
CCN(Cc1ccccc1)S(=O)(=O)c1ccc(C(=O)Nc2nnc(-c3ccccc3OC)o2)cc1 | 78 | HIV RNase H inh-2=62
C=CCSc1nnc(NC(=O)CSc2nc3ccccc3o2)s1 | -
O=C(NCc1ccco1)c1cc2ccccc2o1 | -
COc1ccccc1S(=O)Cc1ccc(C(=O)NCCc2ccc(Cl)cc2)o1 (configuration not stated) | -
CCCCOC(=O)CSCC(=O)Nc1cc(C)on1 | 70.9 | HIV RNase H inh-2=-
CCn1c(=O)cc(SCC(=O)NCCCN2CCN(c3ccc(F)cc3)CC2)c2ccccc21 | 66.2 | HIV RNase H inh-2=-
CCNC(=O)CC1C(=O)N(c2ccccc2)C(=O)N1Cc1ccc(OC)cc1 (configuration not stated) | -
CCOc1ccc(-c2nnc3ccc(SCC(=O)N4CCN(c5ccccc5)CC4)nn23)cc1 | -
CCc1cccc(NC(=O)CS(=O)Cc2nc(-c3ccc(C)cc3)oc2C)c1 (configuration not stated) | -
COC(=O)c1c(N2C(=O)CCC2=O)sc2c1CCCC2 | -
CC1CCCC(C)N1CCNC(=O)CCn1nc(-c2ccccc2)ccc1=O (configuration not stated) | -
C=CCn1cnc2c(c1=O)c1nc3ccccc3nc1n2-c1ccc(Cl)cc1 | -
O=C1C(Cl)=C(N2CCCCC2)C(=O)N1c1ccccc1Cl | 72 | HIV RNase H inh-2=-
CC(=O)Oc1ccc(N2C(=O)C3C(C2=O)C2(C)C=CC3(C)O2)cc1 (configuration not stated) | 55.7 | HIV RNase H inh-2=-
CC(=O)N(Cc1cc(=O)[nH]c2ccccc12)c1cccc(C)c1 | 82 | HIV RNase H inh-2=67
Cc1ccc2[nH]c(=O)c(CN(Cc3ccccc3Cl)C(=O)N3CCOCC3)cc2c1 | -
Cc1ccccc1C(=O)Nc1ccc(Cl)cn1 | -
COc1cccc(CSc2nc3sc(C)c(C)c3c(=O)n2Cc2ccco2)c1 | -
O=C(Cc1ccccc1)Nc1nnc(-c2cccs2)s1 | -
Cc1nnc(Sc2nc3c(c(=O)n(C)c(=O)n3C)n2Cc2ccc(Cl)cc2)s1 | -
O=C(CN1C(=O)C2CC=CCC2C1=O)OCCN1C(=O)c2ccccc2C1=O (configuration not stated) | -
CCOC(=O)N1CCN(S(=O)(=O)Cc2ccccc2)CC1 | -
SMILES | HIV RNase H inh-1 | others
CC1CCCC(N2C(=O)NC(NC(=O)c3ccco3)(C(F)(F)F)C2=O)C1C (configuration not stated) | -
Cc1ccccc1N1C(=O)C(Cl)=C(N2CCCCCC2)C1=O | -
CC(=O)C1=C(C)N=c2s/c(=C/c3ccc4c(c3)OCO4)c(=O)n2C1c1ccc(N(C)C)cc1 (configuration not stated) | -
CC1(C(=O)N(c2ccccc2)C(C(=O)NC2CCCC2)c2ccccn2)CC(=O)N=C2C=CC=CN21 (configuration not stated) | -
CN(C(=O)c1ccc(NC(=O)c2cnccn2)cc1)C1CCCCC1 | -
O=c1c2cc3c(cc2[nH]c(=S)n1Cc1ccco1)OCO3 | -
COc1ccc(OC)c(N2C(=O)C(Cl)=C(N3CCOCC3)C2=O)c1 | -
CCCc1nc2sc3c(SCC(=O)NCc4ccco4)ncnc3c2c2c1CCC2 | -
COc1ccc(OC)c(CN2CCN(c3ccccc3OC)CC2)c1 | -
Cc1ccc(-c2nc3ccccc3o2)cc1NC(=O)c1ccc2c(c1)OCO2 | 62 | HIV RNase H inh-2=-
Oc1ccc(N2CCN(C(c3ccncc3)c3nnnn3C3CCCC3)CC2)cc1 (configuration not stated) | 79 | HIV RNase H inh-2=?
CCN1CCN(C(c2cccc(OC)c2)c2sc3nc(C)nn3c2O)CC1 (configuration not stated) | -
O=C(Nc1ccc2c(c1)OCCO2)C1CCCN(S(=O)(=O)c2cccnc2)C1 (configuration not stated) | -
N=C1C(c2nc3ccccc3c(=O)[nH]2)=C(O)CN1CCc1ccccc1 | 75 | HIV RNase H inh-2=-
COc1ccc(C(=O)NCCn2ccc3ccccc32)c(OC)c1 | -
Cc1ccc(Cn2ccc(NC(=O)c3c(-c4ccccc4Cl)noc3C)n2)cc1 | -
Cc1ccc(C(=O)NCCCn2ccnc2)o1 | -
COC(=O)CN(c1ccccc1F)S(=O)(=O)c1ccccc1 | -
COc1cc(OC)nc(NC(=O)CSc2nc3ccccc3o2)n1 | -
Cc1ccc(C)c(/C(O)=C2\C(=O)C(=O)N(CCCN(C)C)C2c2cccnc2)c1 (configuration not stated) | -
COC(=O)CSc1nnc(CNC(=O)Cc2ccccc2)n1-c1ccccc1OC | -
CCOC(=O)c1c(N)sc2c1CCCC2 | 85 | HIV RNase H inh-2=-
COC(=O)C1C(c2ccccc2)C(C(=O)N2CCOCC2)C1c1ccccc1 (configuration not stated) | -
COC(=O)c1ccc(C(=O)OC)c(NC(=O)c2oc(C)nc2C)c1 | -
COc1ccc2c(c1)c(=O)cc(C)n2CC(=O)NCc1ccco1 | -
SMILES | HIV RNase H inh-1 | others
Cc1ccc2cc3cc(C(=O)NCCC(C)C)oc3nc2c1 | -
CCn1c(SCC(=O)Nc2cccc(C)c2)nc2c(c1=O)SC(C)C2 (configuration not stated) | -
O=c1[nH]nc(Sc2ncnc3sccc23)n1CCc1ccccc1 | -
Cc1c(Cc2ccccc2)sc(N)c1C(N)=O | 82 | HIV RNase H inh-2=?
CCCc1cc(C(=O)Nc2sc(C(C)=O)c(C)c2C(=O)OCC)no1 | 67.6 | HIV RNase H inh-2=?
O=C(CN(C1CCCCC1)S(=O)(=O)c1ccc(Cl)cc1)NCc1ccncc1 | -
COc1ccc(-n2nc(C(=O)NCc3ccco3)c3c4ccccc4n(C)c3c2=O)cc1Cl | 71 | HIV RNase H inh-2=-
O=C(O)c1cccc(NC(=O)c2cccc(S(=O)(=O)N3CCCCC3)c2)c1 | -
N#CC1=C(N)n2c(s/c(=C\c3ccco3)c2=O)=C(C#N)C1c1ccco1 (configuration not stated) | -
O=C(O)CCCC(=O)Nc1nc(-c2ccccc2)cs1 | -
CCCN(CCC)S(=O)(=O)c1ccc(C(=O)Nc2nnc(CSC)o2)cc1 | -
CCOC(=O)c1cn2c3c(c(F)c(F)c(F)c3c1=O)SC(N1CCCC1)=N2 | -
O=C(CSc1nnc(-c2ccco2)n1-c1ccccc1)N1CCOCC1 | -
O=C1CC(N(O)C2CC(=O)N(Cc3ccccc3)C2=O)C(=O)N1Cc1ccccc1 (configuration not stated) | -
Cc1ccc(CNC(=O)c2ccccc2NC(=O)CSc2nnnn2C)cc1 | -
CC1CCN(c2nc3c(c(=O)[nH]c(=O)n3C)n2CCSc2ncccn2)CC1 | -
Cc1ccc(Cl)cc1NC(=O)CC(O)(C(F)(F)F)C(F)(F)F | -
CCOC(=O)CSC1=C(C#N)C(c2ccc(C)cc2)C2=C(CCCC2=O)N1 (configuration not stated) | -
CC1(C)CSC(=S)N1S(=O)(=O)c1ccccc1 | -
CCCN(CCC)S(=O)(=O)c1ccc(C(=O)Nc2nnc(-c3cccc(OC)c3)o2)cc1 | 68 | HIV RNase H inh-2=89
O=C(CSc1ccc2nnc(-c3ccc(F)cc3)n2n1)N1CCOCC1 | -

Bioassay records from PubChem BioAssay.
